Records with an inconclusive call do not appear. The source made the active and inactive calls. The call rests on the fitted dose curve; in most records, active means well fitted inhibition curve with a large enough effect; inconclusive means small, poorly fitted or top-dose-only effect; inactive means flat fitted curve, though single readings scatter.
Experiments:
Assay in all cases: qHTS profiling for inhibitors of Plasmodium falciparum proliferation (AID 504749); further: nearly all actives have a fitted effect of over 60% in size
Conditions in all cases: P. falciparum in erythrocytes, SYBR Green DNA, 72 h; series mostly up to 28.7 µM
C2A = tested on: C2A
Method in brief: (§1)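 SYBR Green fluorescence of parasite DNA, read after lysis and overnight dark incubation, measured growth over 72 h in erythrocyte culture at 0.3% parasitemia and 2.5% hematocrit. Data normalised to DMSO and 0.29 uM artemisinin, with plate-drift correction.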

CP185 = tested on: CP185
Method in brief: as §1

CP192 = tested on: CP192
Method in brief: as §1

CP194 = tested on: CP194
Method in brief: as §1

CP201 = tested on: CP201
Method in brief: as §1

CP203 = tested on: CP203
Method in brief: as §1

AS120 = tested on: AS120
Method in brief: as §1

ATS189 = tested on: ATS189
Method in brief: as §1

CP191 = tested on: CP191
Method in brief: as §1

ATS95 = tested on: ATS95
Method in brief: as §1

Measured: Potency
Potency means the concentration at half of the fitted maximal effect.

[Cl][In]([Cl])[Cl]
inactive: C2A | CP185 | CP192 | CP194 | CP201 | CP203

CNC(=O)Oc1ccc2c(c1)[C@]1(C)CCN(C)[C@@H]1N2C
active: AS120 2000 nM | ATS189 2240 nM | C2A 1780 nM | CP185 1580 nM | CP191 2240 nM

Cc1c(O)cccc1C(=O)N[C@@H](CSc1ccccc1)[C@H](O)CN1C[C@H]2CCCC[C@H]2C[C@H]1C(=O)NC(C)(C)C
active: AS120 10000 nM
inactive: C2A | CP185 | CP192

CCOC(CN1CCN(CC(C)C(=O)c2ccccc2)CC1)c1ccccc1 (stereo unspecified)
not listed: CP194 | ATS189
inactive: all other assays above

Cc1ccc2nc(N)[nH]c(=O)c2c1Sc1ccncc1
inactive: CP192 | CP194 | CP201 | CP203
active: AS120 4470 nM | ATS189 8910 nM | C2A 11200 nM | CP185 5010 nM | CP191 2510 nM

CN1CCCCC1CCN1c2ccccc2Sc2ccc(S(C)=O)cc21 (stereo unspecified)
inactive: CP185 | CP192 | CP201

OCc1cc(C(O)CNCCCCCCOCCCCc2ccccc2)ccc1O (stereo unspecified)
not listed: CP203 | CP191
inactive: all other assays above

CNCCC(Oc1ccc(C(F)(F)F)cc1)c1ccccc1 (stereo unspecified)
inactive: CP185 | CP192 | CP201

CCOc1nc2cccc(C(=O)O)c2n1Cc1ccc(-c2ccccc2-c2nn[nH]n2)cc1
inactive: ATS189 | CP185 | CP191 | CP192 | CP201

Reference: PubChem BioAssay (NCATS)
